{"source": "PubChem BioAssay (NCATS)", "key": {"Tov112D": {"tested_on": "Tov112D", "test": "Primary qHTS to identify gynecologic anti-cancer compounds using libraries of approved drugs and bioactive compounds (AID 1345084); further: potency means the concentration at half of the fitted maximal effect; on all read-outs here: nearly all actives have a fitted effect of over 55% in size", "settings": "Gynecologic cancer cell panel viability, ATPlite luminescence, 48 h; series mostly up to 57.5 µM", "in_short": "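Measured: luminescence after ATPlite addition (15 min, RT). Exposure: 48 h, 37 C, 5% CO2.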"}, "astro": {"tested_on": "astro", "test": "Drug repurposing screens with cells derived from glioblastoma tumor samples (AID 1345199); further: potency means the concentration at half of the fitted maximal effect; on activity, negative = cell killing: on the % scale 0 is the no-effect control and ±100 the full control effect; on all read-outs here: nearly all actives have a fitted effect of over 40% in size", "settings": "viability, ATP luminescence, 48 h; series mostly up to 45.9 µM", "in_short": "(§1)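 Primary testing used CD133+ neurospheres from four GBM patients, seven concentrations, 48 h exposure and ATP-based viability; confirmation added three slower-growing patient lines.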"}, "[1]": {"test": "qHTS assay to identify inhibitors of the type 1 interferon - major histocompatibility complex class I in skeletal muscle: Counter screen cell viability and HiBit confirmation (AID 1347412)", "settings": "iHSKM muscle cells + IFN-b, HiBiT or CellTiter-Glo, 24 h; Potency: HiBiT; Viability, at 45.9 µM (top of the series)", "in_short": "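Luminescence read-out: Nano-Glo HiBiT lytic signal from C-terminally HiBiT-tagged HLA-B in CRISPR-edited human myoblasts, plus CellTiter Glo ATP as viability counter screen. IFN-beta 4.0 ng/ml; 24 hrs treatment at 37 C, 5% CO2.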"}, "[2]": {"test": "Drug repurposing screens with cells derived from glioblastoma tumor samples (AID 1345199)", "settings": "GBM patient neurospheres viability, ATP luminescence, 48 h; for Potency: tumour line A", "in_short": "as §1"}, "[3]": {"target": "Nuclear receptor subfamily 1 group I member 2 (Rattus norvegicus) (UniProt Q9R1A7)", "sequence (Q9R1A7 whole entry, looked up)": "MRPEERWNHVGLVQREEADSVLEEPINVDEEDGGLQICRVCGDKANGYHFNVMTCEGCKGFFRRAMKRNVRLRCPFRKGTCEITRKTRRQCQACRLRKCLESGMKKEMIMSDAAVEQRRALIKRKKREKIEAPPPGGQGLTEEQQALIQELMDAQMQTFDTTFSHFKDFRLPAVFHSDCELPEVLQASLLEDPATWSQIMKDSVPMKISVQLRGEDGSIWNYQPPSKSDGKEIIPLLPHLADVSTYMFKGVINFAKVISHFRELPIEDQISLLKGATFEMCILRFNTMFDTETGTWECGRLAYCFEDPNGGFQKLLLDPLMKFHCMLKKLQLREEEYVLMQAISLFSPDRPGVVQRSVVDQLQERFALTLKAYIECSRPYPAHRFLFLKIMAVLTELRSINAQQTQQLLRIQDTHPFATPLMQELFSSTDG", "test": "qHTS assay for small molecule activators of the rat pregnane X receptor (rPXR) signaling pathway (AID 651751; call rule not given here)", "settings": "rPXR reporter cells, luciferase (One-Glo), 24 h"}, "[4]": {"test": "qHTS assay for small molecule activators of the human pregnane X receptor (PXR) signaling pathway (AID 720659; call rule not given here)", "settings": "DPX-2 HepG2 CYP3A4-luciferase, 24 h; series mostly up to 92.3 µM"}, "[5]": {"settings": "at 45.9 µM (top of the series), tumour line B"}, "[6]": {"settings": "at 46.1 µM (top of the series), tumour line C"}}, "note": "Values without a mark were called inactive. Records with an inconclusive call do not appear. Activity calls are given as the source filed them. Unless noted, the call rests on the fitted dose curve; in most records, active means well fitted curve in the direction sought with a large enough effect; inconclusive means small, poorly fitted or top-dose-only effect, or another doubt; inactive means no such curve, though single readings can be large; an effect the other way counts as inactive or inconclusive. Wherever Potency is given: potency means the concentration at half of the fitted maximal effect. Wherever max response is given: 0% is about no effect."}
{"smiles": "OC(CN1CCC(Cc2ccc(F)cc2)CC1)c1ccc(Cl)cc1", "note": "(stereo not given)", "values": [{"measurement": "Potency", "setting": "Tov112D", "result": "inactive"}, {"measurement": "Potency", "setting": "astro", "result": "inactive"}]}
{"smiles": "Cc1cnc(Nc2ccc(OCCN3CCCC3)cc2)nc1Nc1cccc(S(=O)(=O)NC(C)(C)C)c1", "values": [{"measurement": "Potency", "setting": "Tov112D", "result": "11.2 µM (active)"}, {"measurement": "Potency", "setting": "[1]", "result": "6.25 µM (active)"}]}
{"smiles": "Cc1c(C)c2c(c(C)c1O)CCC(C)(COc1ccc(CC3SC(=O)NC3=O)cc1)O2", "note": "(stereo not given)", "values": [{"measurement": "Potency", "setting": "Tov112D", "result": "inactive"}, {"measurement": "activity, negative = cell killing", "setting": "[2]; [5]", "result": -4.67, "unit": "%"}, {"measurement": "activity, negative = cell killing", "setting": "[2]; [6]", "result": -19.7, "unit": "%"}, {"measurement": "Potency", "setting": "astro", "result": "10 µM (active)"}, {"measurement": "max response", "setting": "[3]", "result": -12.9, "unit": "%"}]}
{"smiles": "O=c1[nH]cnc2[nH]ncc12", "values": [{"measurement": "Potency", "setting": "Tov112D", "result": "inactive"}, {"measurement": "Potency", "setting": "astro", "result": "inactive"}, {"measurement": "max response", "setting": "[3]", "result": 2.04, "unit": "%"}, {"measurement": "outcome", "setting": "[4]", "result": "inactive"}]}
{"smiles": "Cc1ccccc1C(OCCN(C)C)c1ccccc1", "note": "(stereo not given)", "values": [{"measurement": "Potency", "setting": "Tov112D", "result": "inactive"}, {"measurement": "Potency", "setting": "astro", "result": "inactive"}, {"measurement": "max response", "setting": "[3]", "result": 4.25, "unit": "%"}]}
{"smiles": "CNC(=O)c1ccccc1Sc1ccc2c(/C=C/c3ccccn3)n[nH]c2c1", "values": [{"measurement": "Potency", "setting": "Tov112D", "result": "8.91 µM (active)"}, {"measurement": "Potency", "setting": "astro", "result": "2 µM (active)"}]}
{"smiles": "O=C1CCc2cc(OCCCCc3nnnn3C3CCCCC3)ccc2N1", "values": [{"measurement": "Potency", "setting": "Tov112D", "result": "inactive"}, {"measurement": "Potency", "setting": "astro", "result": "inactive"}]}
{"smiles": "Cc1ccc(N(CC2=NCCN2)c2cccc(O)c2)cc1", "values": [{"measurement": "activity, negative = cell killing", "setting": "[2]; [5]", "result": -13.6, "unit": "%"}, {"measurement": "activity, negative = cell killing", "setting": "[2]; [6]", "result": -7.27, "unit": "%"}, {"measurement": "Potency", "setting": "[2]", "result": "14.1 µM (active)"}, {"measurement": "Potency", "setting": "astro", "result": "inactive"}]}
{"smiles": "NCCCC(N)(C(=O)O)C(F)F", "note": "(stereo not given)", "values": [{"measurement": "Potency", "setting": "Tov112D", "result": "inactive"}, {"measurement": "Potency", "setting": "astro", "result": "inactive"}]}
{"smiles": "Oc1ccc(C2CNCCc3c2cc(O)c(O)c3Cl)cc1", "note": "(stereo not given)", "values": [{"measurement": "Potency", "setting": "Tov112D", "result": "inactive"}, {"measurement": "activity, negative = cell killing", "setting": "[2]; [6]", "result": 2.51, "unit": "%"}, {"measurement": "Potency", "setting": "astro", "result": "inactive"}]}
{"smiles": "CCOC(=O)N1CCC(=C2c3ccc(Cl)cc3CCc3cccnc32)CC1", "values": [{"measurement": "activity, negative = cell killing", "setting": "[2]; [5]", "result": -28.2, "unit": "%"}, {"measurement": "activity, negative = cell killing", "setting": "[2]; [6]", "result": -20.3, "unit": "%"}, {"measurement": "Potency", "setting": "[2]", "result": "10 µM (active)"}]}
{"smiles": "CN1CCN(CCCN2c3ccccc3Sc3ccc(C(F)(F)F)cc32)CC1", "values": [{"measurement": "Potency", "setting": "astro", "result": "25.1 µM (active)"}]}
{"smiles": "CCCCNc1cc(C(=O)O)cc(S(N)(=O)=O)c1Oc1ccccc1", "values": [{"measurement": "Potency", "setting": "Tov112D", "result": "inactive"}, {"measurement": "Potency", "setting": "astro", "result": "inactive"}]}
{"smiles": "Cc1cc2c(C(C)C)c(O)c(O)c(C=O)c2c(O)c1-c1c(C)cc2c(C(C)C)c(O)c(O)c(C=O)c2c1O", "values": [{"measurement": "Potency", "setting": "Tov112D", "result": "inactive"}, {"measurement": "Potency", "setting": "[1]", "result": "inactive"}, {"measurement": "outcome", "setting": "[4]", "result": "inactive"}]}
{"smiles": "N#Cc1ccc(C(c2ccc(C#N)cc2)n2cncn2)cc1", "values": [{"measurement": "activity, negative = cell killing", "setting": "[2]; at 20 µM (top of the series), tumour line C", "result": -3.52, "unit": "%"}, {"measurement": "activity, negative = cell killing", "setting": "[2]; at 21.2 µM (top of the series), tumour line B", "result": -10, "unit": "%"}, {"measurement": "activity, negative = cell killing", "setting": "[2]; at 21.2 µM (top of the series), tumour line D", "result": -7.94, "unit": "%"}, {"measurement": "Potency", "setting": "astro", "result": "inactive"}]}
{"smiles": "O=C(NOC[C@H](O)CO)c1ccc(F)c(F)c1Nc1ccc(I)cc1F", "values": [{"measurement": "Potency", "setting": "Tov112D", "result": "inactive"}, {"measurement": "Potency", "setting": "astro", "result": "0.447 µM (active)"}]}
{"smiles": "Cc1cc(Nc2nc(N[C@@H](C)c3ncc(F)cn3)ncc2Cl)n[nH]1", "values": [{"measurement": "Potency", "setting": "[1]", "result": "1.4 µM (active)"}]}
